In PubChem BioAssay (NCATS):
Several values for one entry are separate records, joined by “and”; a condition that tells them apart may be missing. Equal entries are not always repeated. Records with an inconclusive call do not appear. Activity calls are given as the source filed them. Unless noted, calls follow the shape of the dose curve; as a rule, active = well fitted curve in the direction sought with a large enough effect; inconclusive = small, poorly fitted or top-dose-only effect, or another doubt; inactive = no such curve, though single readings can be large; an effect the other way counts as inactive or inconclusive.

Columns and labels:
[1] = Cell Viability - Renal Proximal Tubule (AID 545); conditions: renal proximal tubule cells viability; series mostly up to 91.7 µM;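 also: cells exposed to compound for 40 hours; 0% = DMSO only and -100% = 100 µM tamoxifen; nearly all actives have a fitted effect of over 40% in size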
Procedure, shortened: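 Luminescent ATP signal (CellTiter-Glo) served as the viability read-out after 40 hr compound exposure of freshly isolated rat proximal tubule cells at 37 °C. Concentration-dependent ATP loss was fitted with the Hill equation to give AC50.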

[2] = Cell Viability - LYMP2-017 (AID 972); conditions: LYMP2-017 lymphoblastoid cell viability; series mostly up to 92.2 µM; also: % is scaled to controls: 0 for no effect and ±100 for the full control effect; nearly all actives have a fitted effect of over 55% in size
Procedure, shortened: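 CellTiter-Glo luminescence (cellular ATP, 30 min RT) measured cytotoxicity after 24 hr compound treatment at 37 C. Cells were a human lymphoblastoid line, LYMP2-017, plated at 2500/well and incubated 5 hr first; concentration-response fitted with Hill equation for AC50.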

[3] = Cell Viability - LYMP2-019 (AID 973); conditions: LYMP2-019 lymphoblastoid cell line viability; series mostly up to 92.2 µM;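 also: 0% = DMSO alone and full effect = 92 µM tetraoctylammonium bromide; nearly all actives have a fitted effect of over 55% in size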
Procedure, shortened: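 AC50 values come from Hill-equation fits of luminescent intracellular ATP (CellTiter-Glo, 30 min, room temperature) following 24 h compound exposure at 37 C. Cells: LYMP2-019 lymphoblastoid line, 2500 per well, in complete culture medium.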

[4] = Cell Viability - LYMP2-021 (AID 974); conditions: LYMP2-021 lymphoblastoid cells viability; series mostly up to 92.2 µM; also: % is scaled to controls: 0 for no effect and ±100 for the full control effect; nearly all actives have a fitted effect of over 55% in size
Procedure, shortened: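 AC50 values come from Hill-equation fits to CellTiter-Glo luminescence (ATP content), read after 24 hour compound exposure at 37 C of 2500 LYMP2-021 lymphoblastoid cells/well; tetraoctylammonium bromide as positive control.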

[5] = Cell Viability - LYMP2-002 (AID 977); conditions: LYMP2-002 lymphoblastoid cell viability, qHTS; series mostly up to 92.2 µM;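 also: plate controls were DMSO only for no effect and 92 µM tetraoctylammonium bromide for full effect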
Procedure, shortened: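 Human lymphoblastoid cells (2500/well) in complete medium were preincubated 5 hr at 37 C, then exposed to compounds for 24 hr at 37 C. Intracellular ATP was read by CellTiter-Glo luminescence; AC50 came from Hill-equation concentration-response fits.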

[6] = Cell Viability - LYMP2-020 (AID 986); conditions: series mostly up to 92.2 µM;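 also: plate controls were DMSO only for no effect and tetraoctylammonium bromide at 92 µM for full effect; nearly all actives have a fitted effect of over 55% in size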
Procedure, shortened: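 Cytotoxicity in qHTS format: luminescent ATP readout from CellTiter-Glo after 24 h compound exposure at 37 C in complete medium. LYMP2-020 lymphoblastoid cells were seeded at 2500/well; concentration-response data fitted to the Hill equation for AC50.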

[7] = Cell Viability - LYMP1-002 - Assay at 40 hr (AID 994); conditions: LYMP1-002 lymphoblastoid cell viability; series mostly up to 92.2 µM;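 also: 0% = DMSO only and full inhibition = 92 µM tetraoctylammonium bromide; nearly all actives have a fitted effect of over 60% in size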
Procedure, shortened: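 Cytotoxicity was read as loss of cellular ATP (CellTiter-Glo luminescence) after 40 hr compound exposure at 37 C of 2500 LYMP1-002 lymphoblastoid cells per well. Concentration-response data were fitted with the standard Hill equation to give AC50.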

[8] = molecular target: Retinoic acid receptor RXR-alpha (Homo sapiens) (UniProt P19793); assay: qHTS assay for small molecule antagonists of retinoid X receptor alpha signaling (AID 588546; active = well fitted inhibition curve with a large enough effect in the signal ratio, with a control signal flat, not every such curve was filed as active; the % refers to the signal ratio;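 also: cells stimulated with 9-cis-retinoic acid as agonist; % is scaled to controls: 0 for no effect and ±100 for the full control effect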); conditions: HEK293T RXRa-UAS-bla, beta-lactamase ratio, antagonist mode
Procedure, shortened: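 Beta-lactamase reporter inhibition, read as CCF4 fluorescence ratio (ex 405, em 460/530 nm) after 2 h at RT. HEK293T UAS-bla cells, 2500/well, were stimulated with 9-cis-RA at 500 or 100 nM final alongside test compound for 18 h at 37 C.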

[9] = molecular target: Voltage-gated inwardly rectifying potassium channel KCNH2 (Homo sapiens) (UniProt Q12809); assay: qHTS Assay for Small Molecule Inhibitors of the Human hERG Channel Activity (AID 588834); conditions: U2OS BacMam hERG, FluxOR thallium flux fluorescence; series mostly up to 92.2 µM;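 also: top concentration of the series differs between compounds; % is scaled to controls: 0 for no effect and ±100 for the full control effect; lower thallium flux fluorescence means stronger hERG block; nearly all actives have a fitted effect of over 50% in size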
Procedure, shortened: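 Step 1: BacMam hERG transduction of U2OS, 4 hrs RT. Step 2: overnight 37 °C, plate 2000 cells/well, 4 hr. Step 3: FluxOR load, compound 10 min, stimulate, read fluorescence.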

[10] = qHTS assay for small molecule activators of the p53 signaling pathway (AID 651743; active = well fitted activation curve with a large enough effect in the signal ratio, not every such curve was filed as active; the % refers to the signal ratio; also: % of control where 0% means no effect); conditions: HCT-116 p53RE-bla, beta-lactamase FRET ratio, 16 h; activation: stronger effect = higher value
Procedure, shortened: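 After 16 hours compound treatment at 37 C, HCT-116 cells stably expressing p53RE-driven beta-lactamase were loaded with LiveBLAzer B/G FRET substrate for 2 hours at room temperature. Fluorescence intensity served as the p53 activation read-out.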

[11] = qHTS assay for small molecule activators of the nuclear factor-kappa B (NF-kB) signaling pathway (AID 651749; active = well fitted activation curve with a large enough effect in the signal ratio; the % refers to the signal ratio; also: % of control where 0% means no effect); conditions: NF-kB-bla ME-180 cells, beta-lactamase FRET ratio, 16 h; stronger effect = higher value
Procedure, shortened: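 Activation measured after 16 hr compound treatment at 37C, 5% CO2, of 2,000 ME-180 cells/well stably expressing an NF-kB response element–driven beta-lactamase reporter, via FRET-disruption fluorescence.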

[12] = molecular target: Nuclear receptor ROR-gamma (Homo sapiens) (UniProt P51449); assay: qHTS assay for small molecule antagonists of the retinoid-related orphan receptor gamma (ROR-gamma) signaling pathway (AID 651802); conditions: ROR-gamma antagonist cell reporter assay; series mostly up to 92.2 µM;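 also: CHO cells with doxycycline-induced ROR-gamma expression; luciferase reporter luminescence driven by ROR response element; % is scaled to controls: 0 for no effect and ±100 for the full control effect; nearly all actives have a fitted effect of over 60% in size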
Procedure, shortened: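 Luminescence (One-Glo, 30 min RT) measured 16 h after compound addition and doxycycline induction at 37C. Reporter: RORE-luciferase under TET-inducible ROR-gamma in CHO cells.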

[13] = qHTS assay for small molecule agonists of the antioxidant response element (ARE) signaling pathway measured by Nrf2-dependant transcriptional activity (AID 720636; active = well fitted curve in the direction sought with a large enough effect in the repeat runs; an effect the other way counts as inactive or inconclusive;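 also: HepG2 cells with an ARE-driven luciferase reporter; % of control where 0% means no effect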); conditions: ARE-luc HepG2, Nrf2 luciferase reporter, 16 h; series mostly up to 92.4 µM
Procedure, shortened: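 HepG2 ARE-luc reporter line, 1% dialyzed FBS; 6 hr attachment at 37 C, compound pinned in, 16 hr at 37 C/5% CO2; ONE-Glo, 30 min RT, luminescence read.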

[14] = qHTS assay for cell viability of HEK293 cells (AID 743288); conditions: ATP luminescence (CellTiter-Glo), 18 h, stronger effect = lower value; also: % is scaled to controls: 0 for no effect and ±100 for the full control effect; nearly all actives have a fitted effect of over 50% in size
Procedure, shortened: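 Viable-cell counts were inferred from luciferase-based ATP content in HEK293 cells seeded at 2,000/well, pre-incubated ≥5 h, then dosed with DMSO-solubilised compounds for 18 h at 37 C.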

[15] = molecular target: Cytochrome P450 3A4 (Homo sapiens) (UniProt P08684); assay: qHTS Assay for Inhibitors and Substrates of Cytochrome P450 3A4 (AID 884); conditions: recombinant CYP3A4, Luciferin-PPXE luminescence; series mostly up to 57.1 µM; also: nearly all actives have a fitted effect of over 50% in size; also: potency is read from the fitted curve at half-maximal effect
Procedure, shortened: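 Luminescent readout of luciferin produced by CYP3A4 (20 nM) dealkylation of Luciferin-PPXE, 25 uM (its KM). NADPH-driven reaction ran 60 min at RT after 10 min compound preincubation; data scaled to 57 uM ketoconazole as 100% inhibition.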

[16] = Cell Viability - LYMP2-009 (AID 968); conditions: LYMP2-009 lymphoblastoid cell viability; series mostly up to 92.2 µM
[17] = qHTS assay for environmental chemicals that activate the Aryl hydrocarbon Receptor (AhR) signaling pathway (AID 651777); conditions: 1A2-DRE human hepatoma cells, luciferase, 24 h; activation: stronger effect = higher value; also: nearly all actives have a fitted effect of over 15% in size; also: potency is read from the fitted curve at half-maximal effect; as to activation: % of control where 0% means no effect
Procedure, shortened: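 Luminescence read-out: One-Glo added for 30 min at RT after 24 hr compound treatment (37 C, 5% CO2) of human hepatoma cells expressing a DRE/CYP1A2 promoter–luciferase reporter; increased signal indicates AhR activation.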

[18] = Cell Viability - LYMP2-010 (AID 981); conditions: LYMP2-010 lymphoblastoid cell viability, qHTS; series mostly up to 92.2 µM; also: nearly all actives have a fitted effect of over 55% in size; also: potency is read from the fitted curve at half-maximal effect
Procedure, shortened: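 CellTiter-Glo ATP luminescence measured cytotoxicity after 24 h compound exposure at 37 C. LYMP2-010 cells were seeded at 2500/well, with tetraoctylammonium bromide as control; concentration-response curves gave AC50 values by the Hill equation.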

[19] = Cell Viability - LYMP2-011 (AID 969); conditions: LYMP2-011 lymphoblastoid cells viability; series mostly up to 92.2 µM;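 also: 0% = DMSO only and full inhibition = 92 µM tetraoctylammonium bromide; nearly all actives have a fitted effect of over 60% in size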
Procedure, shortened: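 Cytotoxicity qHTS with ATP content as read-out: lymphoblastoid cells (2500/well) exposed to compound for 24 h at 37 C, then luciferase luminescence measured. Concentration-response data fitted with the standard Hill equation to give AC50.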

[20] = qHTS assay for small molecule antagonists of the retinoid-related orphan receptor gamma (ROR-gamma) signaling pathway - cell viability counter screen (AID 720652; active = well fitted curve in the direction sought with a large enough effect in the repeat runs; an effect the other way counts as inactive or inconclusive;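 also: CHO reporter cells with doxycycline-induced ROR-gamma expression; compound exposure lasted 16 hr before ATP read; % is scaled to controls: 0 for no effect and ±100 for the full control effect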); conditions: RORgamma reporter cell line viability counter screen; series mostly up to 92.2 µM
Procedure, shortened: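 Cytotoxicity counter screen: intracellular ATP (CellTiter-Glo luminescence) measured in the doxycycline-induced CHO RORE-luciferase reporter line after 16 hr compound exposure at 37 C, 5% CO2.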

Chain of Cytochrome P450 3A4 (Homo sapiens) (P08684 whole entry, looked up): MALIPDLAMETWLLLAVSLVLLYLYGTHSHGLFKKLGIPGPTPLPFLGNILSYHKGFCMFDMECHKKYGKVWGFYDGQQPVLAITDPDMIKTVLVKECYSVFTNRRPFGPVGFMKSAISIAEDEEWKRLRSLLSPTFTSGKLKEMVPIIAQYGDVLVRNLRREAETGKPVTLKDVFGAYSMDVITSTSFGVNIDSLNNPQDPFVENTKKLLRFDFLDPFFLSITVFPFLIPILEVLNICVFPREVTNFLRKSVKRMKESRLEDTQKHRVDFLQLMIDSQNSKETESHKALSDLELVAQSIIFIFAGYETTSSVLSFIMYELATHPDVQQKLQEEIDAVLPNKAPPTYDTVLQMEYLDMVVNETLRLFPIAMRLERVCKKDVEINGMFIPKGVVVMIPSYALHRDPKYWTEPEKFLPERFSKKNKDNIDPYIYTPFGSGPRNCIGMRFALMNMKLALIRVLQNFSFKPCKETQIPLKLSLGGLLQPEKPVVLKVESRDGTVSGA
Chain of Retinoic acid receptor RXR-alpha (Homo sapiens) (P19793 whole entry, looked up): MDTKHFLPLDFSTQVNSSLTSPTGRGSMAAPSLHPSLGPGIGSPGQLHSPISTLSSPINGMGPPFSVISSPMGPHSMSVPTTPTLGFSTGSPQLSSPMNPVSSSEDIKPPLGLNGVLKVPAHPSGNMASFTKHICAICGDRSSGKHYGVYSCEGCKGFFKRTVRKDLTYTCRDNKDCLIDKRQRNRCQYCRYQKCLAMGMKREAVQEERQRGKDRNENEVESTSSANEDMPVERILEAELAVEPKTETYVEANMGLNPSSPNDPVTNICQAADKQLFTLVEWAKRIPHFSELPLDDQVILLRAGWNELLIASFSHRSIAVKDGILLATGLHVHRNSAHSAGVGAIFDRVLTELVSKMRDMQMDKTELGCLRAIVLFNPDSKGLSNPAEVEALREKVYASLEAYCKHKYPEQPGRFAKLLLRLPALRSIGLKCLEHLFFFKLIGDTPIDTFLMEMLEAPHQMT
Chain of Voltage-gated inwardly rectifying potassium channel KCNH2 (Homo sapiens) (Q12809 whole entry, looked up): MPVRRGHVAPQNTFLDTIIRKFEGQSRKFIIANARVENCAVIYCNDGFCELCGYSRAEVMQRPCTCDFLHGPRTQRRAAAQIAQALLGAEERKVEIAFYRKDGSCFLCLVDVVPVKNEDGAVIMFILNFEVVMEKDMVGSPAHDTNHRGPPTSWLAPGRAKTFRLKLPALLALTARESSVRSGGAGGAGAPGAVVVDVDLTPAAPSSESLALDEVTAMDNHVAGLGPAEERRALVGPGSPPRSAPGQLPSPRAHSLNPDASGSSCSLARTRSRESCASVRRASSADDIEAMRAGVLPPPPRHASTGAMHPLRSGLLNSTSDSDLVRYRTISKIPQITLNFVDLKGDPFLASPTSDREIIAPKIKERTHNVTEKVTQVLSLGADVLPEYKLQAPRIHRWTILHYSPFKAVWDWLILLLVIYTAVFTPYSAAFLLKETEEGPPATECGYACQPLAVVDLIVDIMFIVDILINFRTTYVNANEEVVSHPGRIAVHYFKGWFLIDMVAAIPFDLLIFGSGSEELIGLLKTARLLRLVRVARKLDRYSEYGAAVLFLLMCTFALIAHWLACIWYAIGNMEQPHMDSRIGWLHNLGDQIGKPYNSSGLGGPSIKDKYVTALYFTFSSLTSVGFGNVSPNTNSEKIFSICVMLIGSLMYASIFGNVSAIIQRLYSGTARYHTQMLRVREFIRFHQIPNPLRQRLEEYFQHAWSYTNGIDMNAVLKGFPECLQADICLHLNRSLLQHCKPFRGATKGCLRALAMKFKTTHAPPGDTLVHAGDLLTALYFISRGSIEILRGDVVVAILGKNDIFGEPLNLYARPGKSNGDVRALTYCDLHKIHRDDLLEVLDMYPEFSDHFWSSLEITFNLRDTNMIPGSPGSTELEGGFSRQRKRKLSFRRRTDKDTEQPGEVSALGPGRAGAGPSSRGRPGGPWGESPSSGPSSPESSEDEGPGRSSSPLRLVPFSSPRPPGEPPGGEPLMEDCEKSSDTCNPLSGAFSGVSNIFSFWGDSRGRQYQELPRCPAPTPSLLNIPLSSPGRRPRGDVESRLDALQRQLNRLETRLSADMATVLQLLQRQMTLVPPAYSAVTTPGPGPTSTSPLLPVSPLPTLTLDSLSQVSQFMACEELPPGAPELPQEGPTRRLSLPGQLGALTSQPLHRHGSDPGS
Chain of Nuclear receptor ROR-gamma (Homo sapiens) (P51449 whole entry, looked up): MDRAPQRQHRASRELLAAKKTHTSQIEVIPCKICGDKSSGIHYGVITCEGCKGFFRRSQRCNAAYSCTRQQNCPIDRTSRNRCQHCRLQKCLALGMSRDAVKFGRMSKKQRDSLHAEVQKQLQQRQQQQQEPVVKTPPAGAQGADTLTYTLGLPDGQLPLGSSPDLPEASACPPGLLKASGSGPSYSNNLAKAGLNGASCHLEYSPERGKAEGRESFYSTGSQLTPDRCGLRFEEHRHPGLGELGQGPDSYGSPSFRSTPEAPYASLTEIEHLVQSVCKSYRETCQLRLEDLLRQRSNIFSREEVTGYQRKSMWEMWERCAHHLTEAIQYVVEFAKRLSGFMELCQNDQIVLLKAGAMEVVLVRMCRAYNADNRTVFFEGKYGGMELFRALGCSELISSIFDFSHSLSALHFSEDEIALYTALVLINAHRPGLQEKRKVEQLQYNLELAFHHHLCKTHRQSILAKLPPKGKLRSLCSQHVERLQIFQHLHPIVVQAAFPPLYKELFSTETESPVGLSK

O=[N+]([O-])c1ccc2c3c(cccc13)CC2
inactive: outcome [1] | Potency [2] | Potency [3] | Potency [4] | Potency [5] | Potency [6] | Potency [7] | max response [8] 28.1% and 10.3% | Potency [9] | activation [10] -4.24% and -1.29% | activation [11] -1.76% and -1.52% | Potency [12] | Potency [13] | max response [14] -14% and -2.65%

Clc1ccc(C(c2ccccc2Cl)C(Cl)(Cl)Cl)cc1 (stereo unspecified)
inactive: outcome [1] | Potency [15] | Potency [16] | Potency [2] | Potency [3] | Potency [4] | Potency [5] | Potency [6] | Potency [7] | max response [8] -26% | activation [10] 0.576% and 10.5% | activation [11] 3.52% and 5.2% | activation [17] -0.21% and -0.331%

CN(C)c1ccc(N(C)C)cc1
inactive: outcome [1] | Potency [15] | Potency [5] | max response [8] 17.1% | Potency [9] | activation [11] 0.946% | activation [17] 12.9% | Potency [12] | max response [14] -3.92%
active: Potency [18] 50.1 µM

ClC(Br)Br
inactive: outcome [1] | Potency [16] | Potency [19] | Potency [2] | Potency [3] | Potency [4] | Potency [5] | Potency [18] | Potency [6] | Potency [7] | Potency [9] | activation [11] 1.19% | activation [17] 0.329% | Potency [12] | Potency [13] | Potency [20] | max response [14] 0.132%

CC(C)[N+](=O)[O-]
inactive: outcome [1] | Potency [15] | Potency [16] | Potency [19] | Potency [2] | Potency [3] | Potency [5] | Potency [18] | Potency [6] | Potency [7] | max response [8] 14.3% | Potency [9] | activation [10] -2.67% | activation [11] -0.258% | Potency [13]

C=CC(=O)OC
inactive: outcome [1] | Potency [15] | Potency [16] | Potency [19] | Potency [2] | Potency [3] | Potency [4] | Potency [5] | Potency [18] | Potency [6] | Potency [7] | max response [8] -3.6% | Potency [9] | activation [10] -0.53% | activation [11] -0.11% | activation [17] 1.42% | Potency [12] | Potency [13] | Potency [20] | max response [14] 4.03%

O=C(O)c1cccc(Cl)c1
inactive: outcome [1] | Potency [15] | Potency [16] | Potency [2] | Potency [4] | Potency [5] | Potency [18] | Potency [6] | Potency [7] | activation [11] -1.59% | activation [17] 0.728% | Potency [13] | Potency [20]

N#CCCCCC#N
inactive: outcome [1] | Potency [15] | Potency [16] | Potency [19] | Potency [4] | Potency [5] | Potency [6] | Potency [7] | max response [8] 12.5% | Potency [9] | activation [10] -0.437% | activation [17] 0.486% | Potency [12] | Potency [13] | Potency [20] | max response [14] -18.9%

Nc1ccc(Oc2ccc(N)cc2)cc1
inactive: outcome [1] | Potency [16] | Potency [19] | Potency [2] | Potency [4] | Potency [18] | Potency [6] | max response [8] 4.6% and -3% | Potency [9] | activation [10] -4.54% and -10.7% | activation [11] 0.532% and -1.89% | activation [17] 2.36% and 5.82% | Potency [12] | Potency [20] | max response [14] -1.7% and -3.88%

CCC/C=N/O
inactive: outcome [1] | Potency [15] | Potency [19] | Potency [2] | Potency [4] | Potency [5] | Potency [18] | Potency [6] | max response [8] -0.259% | Potency [9] | activation [17] -0.464% | Potency [12] | Potency [13] | Potency [20] | max response [14] 1.47%

C=CC(=O)OCC(CC)CCCC (stereo unspecified)
inactive: outcome [1] | Potency [15] | Potency [19] | Potency [2] | Potency [3] | Potency [4] | Potency [18] | Potency [7] | max response [8] 4.48% and -16.9% | Potency [9] | activation [10] 0.81% and 5.58% | activation [11] -0.0286% and 0.831% | activation [17] 2.67% and -0.331% | Potency [12] | Potency [13] | Potency [20]

Nc1cc(Cl)cc(C(=O)O)c1Cl
inactive: outcome [1] | Potency [16] | Potency [19] | Potency [2] | Potency [3] | Potency [4] | Potency [5] | Potency [18] | Potency [6] | Potency [7] | max response [8] 5.23% and 3.9% | Potency [9] | activation [10] -3.99% and 3.61% | activation [17] 7.92% and 6.33% | Potency [12] | Potency [13] | Potency [20] | max response [14] 10.5% and -2.29%

C=CC(=O)OCCO
inactive: outcome [1] | Potency [5] | max response [8] 11.3% | Potency [9] | activation [10] 1.07% | activation [11] 0.11% | Potency [13]
active: Potency [18] 50.1 µM

Nc1ccc(-c2ccc(N)c(Cl)c2)cc1Cl
active: Potency [15] 15.8 µM | Potency [17] 44.7 µM
inactive: Potency [16] | Potency [19] | Potency [2] | Potency [3] | Potency [18] | Potency [6] | max response [8] -19% and -20.8% | Potency [9] | activation [10] 14% and 23.3%

[C-]1=CC=CC1.[C-]1=CC=CC1.[Cl-].[Cl-].[Ti+4]
inactive: outcome [1] | Potency [15] | Potency [9] | activation [17] 0.145% | max response [14] -17.8%
